The text below walks through data of PubChem BioAssay.

Assay [1] is described as follows: blockers of polyQ-driven CASP3 activation – cell-based (AID 1583). Conditions: polyglutamine-induced caspase-3 activation, cell assay; stronger effect = higher value;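 tested at 10 µM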.
Assay [2] in a line: restoration of touch response, mutant HTT neurons – whole organism, C. elegans mechanosensory neurons, N-terminal huntingtin (AID 1599). Conditions: C. elegans polyQ-huntingtin mechanosensory neurons, stronger effect = higher value.
Assay [3] can be described thus: glutamate transport activators, MN-1 cells, MN-1 cell line (AID 1612).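 Also: tested at 1 µM final; 0% = mean of DMSO vehicle wells on each plate; positive means more glutamate uptake than control and negative means less.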 Conditions: MN-1 motor neuron cells, stronger effect = higher value.
Assay [4] in a line: GFP-Q80 aggregate reduction, neuronal-like cells, cell-based, NGF-treated PC12, GFPQ80 (AID 1614).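 Also: lower means fewer inclusions and 0 means no inclusions at all.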 Conditions: PC12 NGF-treated GFP-polyQ80 inclusion reduction.
A short description of assay [5]: 75Q-TubH aggregate inhibition, S. cerevisiae, yeast (AID 1616). Conditions: S. cerevisiae 75Q-TubH polyglutamine aggregation suppression; stronger effect = higher value.
Assay [6] is described as follows: compounds altering viability of human ES cells (AID 493140; call rule not given here;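 also: cells exposed to compounds for four days before counting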). Conditions: human embryonic stem cell survival screen; stronger effect = higher value.
The nature of assay [7]: compounds altering circadian rhythm period length – cell-based, LOPAC library, luminescence reporter (AID 2774; call rule not given here;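 also: values are relative to mean of DMSO wells on each plate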). Conditions: circadian reporter cells, at 7 µM, actives lie on both sides.
Assay [8] in a line: compounds altering Cy5-DNA-NS3h complex signal – biochemical, LOPAC1280, artefact control for HCV NS3 helicase inhibitor project (AID 687037; call rule not given here). Conditions: Cy5-DNA-NS3h complex fluorescence interference counterscreen. In general terms: A counterscreen serves to expose hits that act by an unwanted route or on another target.
The test system of assay [9] is Aerobactin synthetase IucA (Klebsiella pneumoniae, hypervirulent). The assay is described as follows: biochemical IucA inhibition screen of LOPAC library by absorbance (AID 1346212; call rule not given here;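 also: 100% = no compound wells and 0% = no enzyme wells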). Conditions: IucA enzyme assay, absorbance (OD) readout; stronger effect = lower value;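 tested at 8 µM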.
Assay [10] can be described thus: blockers of cellular phospholipid synthesis – cell-based, LOPAC library, screen 4, primary screen (AID 1347384; call rule not given here). Particulars: animal cells, phospholipid biosynthesis inhibition screen; at 10 µM.
A short description of assay [11]: modulation of C. elegans fzo-1 (AID 1259413; call rule not given here;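 also: fzo-1 mutant C. elegans worms in liquid wells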). Conditions: C. elegans fzo-1 modulator screen, mean read-out; stronger effect = higher value.
The test system of another assay is F380Y. Description: BK channel mutant inhibitors and activators – cell-based, U2OS BacMam, thallium flux, beta subunits, selectivity assay, profiling panel (AID 1259406).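 Also: initial slope of Thallos dye fluorescence rise after thallium is added; log ratio against the mean of 0.3% DMSO vehicle wells on the same plate.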 Particulars: U2OS BacMam BK variants, at 30 µM.
For another assay, the system named is F380Y/beta1. The assay is described as above. Conditions: U2OS BacMam BK variants, at 30 µM.
In another assay the test system is F380Y/beta2Delta. Described as above. Conditions: U2OS BacMam BK variants, at 30 µM.
Another assay concerns R275C. The assay is described as above. Particulars: U2OS BacMam BK variants, at 30 µM.
For another assay, the system named is R275C/beta1. Described as above. Particulars: U2OS BacMam BK variants, at 30 µM.
The subject of the next assay is R275C/beta2Delta. Described as above. Conditions: U2OS BacMam BK variants, at 30 µM.
For a further assay, the system named is R275C/Slo1WT/beta2. The description is as above. Particulars: U2OS BacMam BK variants, at 30 µM.
Assay [12] relates to Hepatitis C virus NS3 helicase. Description: blockers of NS3h binding to ssDNA – biochemical, fluorescence polarization, LOPAC1280 library, primary screen (AID 687035; in the data active = inhibition above about 37%). Conditions: Purified HCV NS3 helicase, Cy5-dT15 ssDNA binding fluorescence polarization; stronger effect = higher value; concentration not given here. In general terms: In fluorescence polarisation assays a small probe gives low polarisation when free and higher when bound to something large.

Assay [13] has as its target ATP-dependent translocase ABCB1 (Homo sapiens) (UniProt P08183). Description: P-glycoprotein substrate transport blockade – cell-based (AID 377; in the data active = fluorescence slope change above about 50%). Conditions: MDR1-expressing cells, fluorescent substrate accumulation slope; stronger effect = higher value; concentration not given here.

Each structure is given as a SMILES string. Results filed as inconclusive are left out. For some of these results: Entries with a potency or affinity are not part of this list. Activity calls are given as the source filed them.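 The calls were made as follows, unless noted: active = thallium flux through the channel raised or lowered by more than 3 SD from vehicle-only wells, actives on both sides; inactive = the rest.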

As a reminder, the inhibition is the change of the read-out against control, counted positive when it falls. As usually defined, the remaining activity is the signal under treatment as a percentage of the control signal.

ATP-dependent translocase ABCB1 (Homo sapiens), sequence (P08183 whole entry, looked up): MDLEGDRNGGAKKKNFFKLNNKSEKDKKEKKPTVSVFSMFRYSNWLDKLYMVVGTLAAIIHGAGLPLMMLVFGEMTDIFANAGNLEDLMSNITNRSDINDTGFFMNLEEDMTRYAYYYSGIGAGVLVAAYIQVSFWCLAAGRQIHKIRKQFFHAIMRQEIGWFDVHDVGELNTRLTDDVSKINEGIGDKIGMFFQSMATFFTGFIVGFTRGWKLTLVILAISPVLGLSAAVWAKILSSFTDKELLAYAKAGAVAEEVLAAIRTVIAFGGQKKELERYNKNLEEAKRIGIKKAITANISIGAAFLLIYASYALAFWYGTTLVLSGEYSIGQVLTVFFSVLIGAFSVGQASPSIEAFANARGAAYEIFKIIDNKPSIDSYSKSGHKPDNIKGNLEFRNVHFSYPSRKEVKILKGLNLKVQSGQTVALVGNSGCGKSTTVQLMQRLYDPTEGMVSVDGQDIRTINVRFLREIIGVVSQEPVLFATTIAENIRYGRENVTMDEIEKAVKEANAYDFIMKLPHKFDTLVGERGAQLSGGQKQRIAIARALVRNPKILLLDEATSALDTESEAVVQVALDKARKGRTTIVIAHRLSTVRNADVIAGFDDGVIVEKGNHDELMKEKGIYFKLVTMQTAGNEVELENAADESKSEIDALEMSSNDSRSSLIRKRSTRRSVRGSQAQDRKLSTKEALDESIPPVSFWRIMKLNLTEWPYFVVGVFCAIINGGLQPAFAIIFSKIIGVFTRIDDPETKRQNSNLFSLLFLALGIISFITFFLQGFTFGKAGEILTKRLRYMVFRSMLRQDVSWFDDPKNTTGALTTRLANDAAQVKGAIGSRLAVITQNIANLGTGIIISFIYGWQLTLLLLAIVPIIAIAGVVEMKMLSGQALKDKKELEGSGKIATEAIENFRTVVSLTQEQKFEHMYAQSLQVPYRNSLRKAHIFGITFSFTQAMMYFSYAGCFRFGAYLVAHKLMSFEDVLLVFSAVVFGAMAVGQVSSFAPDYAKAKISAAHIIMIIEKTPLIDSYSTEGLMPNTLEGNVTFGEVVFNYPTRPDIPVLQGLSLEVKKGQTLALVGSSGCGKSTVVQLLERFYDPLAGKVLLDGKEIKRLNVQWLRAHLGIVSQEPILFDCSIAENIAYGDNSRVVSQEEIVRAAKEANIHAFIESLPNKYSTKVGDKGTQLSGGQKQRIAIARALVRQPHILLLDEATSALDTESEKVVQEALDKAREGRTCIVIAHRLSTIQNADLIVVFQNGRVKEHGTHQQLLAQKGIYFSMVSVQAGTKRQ

For `NC(=O)c1cc([N+](=O)[O-])cc([N+](=O)[O-])c1`, the inhibition in assay [1] was -15.4%. Moreover, the rescue above control in assay [2] is -6.77. For the same compound, the glutamate uptake change in assay [3] is -3.86%. In addition, in [4], the inclusion score came out at 2. In assay [5], this compound displayed an aggregation suppression score of 1.47.

For the compound `CC1=C2[C@H]3OC(=O)[C@@H](C)[C@@H]3CC[C@@]2(C)C=CC1=O`, the survival in assay [6] is 2.25 (inactive).

As to `NCCc1cc(O)c(O)cc1O`, the inhibition in assay [1] came to 18.9%. In assay [2], the rescue above control was -4.94. The glutamate uptake change in [3] was -13.1%. The same compound yielded an aggregation suppression score in [5] of 1.41.

As to `CC[C@@H](CO)NC(=O)[C@@H]1C=C2c3cccc4c3c(cn4C)C[C@H]2N(C)C1`, the period change in assay [7] was 0.11 h (inactive). The fluorescence ratio (interference) in assay [8] was 1 (inactive). For the same compound, the remaining activity in [9] is 112% (inactive). Also, the result in assay [10] was inactive.

On to `CN1CCN(C(=O)O[C@H]2c3nccnc3C(=O)N2c2ccc(Cl)cn2)CC1`, for which the mean signal in assay [11] was 290 (active). The log fold change Tl+ flux is -0.0134 (inactive) in the assay with F380Y; -0.0113 (inactive) in the assay on F380Y/beta1; 0.0361 (inactive) with F380Y/beta2Delta; 0.0376 (inactive) with R275C; 0.0325 (inactive) in the assay on R275C/beta1; 0.0513 (inactive) with R275C/beta2Delta. Also, in the assay with R275C/Slo1WT/beta2, the log fold change Tl+ flux is -0.0138 (inactive).

Consider `COc1ccc(C(=O)N2CCCC2=O)cc1`, for which the results for the inhibition in [1] and in assay [12] were 15.7% and -3% (inactive), respectively. In addition, the rescue above control in [2] came to 2.57. Moreover, in assay [3], the glutamate uptake change worked out at 5.51%. This compound also displayed an inclusion score in assay [4] of 2. In assay [5], this compound displayed an aggregation suppression score of 1.16. In assay [7], the period change was -0.01 h (inactive). The fluorescence ratio (interference) in assay [8] is 0.9 (inactive). Besides, the remaining activity in assay [9] is 122% (inactive). In addition, the call in assay [10] was inactive.

As to `Nc1ccncc1`, the figures for the inhibition in assay [1] and in assay [12] were -15.5% and -4% (inactive), respectively. In [2], this compound registered a rescue above control of 26.7. Also, in [3], the glutamate uptake change was -9.57%. This compound displayed an inclusion score in assay [4] of 2. Moreover, the aggregation suppression score in assay [5] is 1.23. In assay [7], the period change was 0.07 h (inactive). The fluorescence ratio (interference) in assay [8] is 0.9 (inactive). The remaining activity in [9] was 103% (inactive). Also, the compound was called inactive in assay [10].

As to `NC(=O)OCCCc1ccccc1`, in [11], the mean signal is 256 (inactive). Besides, the log fold change Tl+ flux is 0.0271 (inactive) in the assay on F380Y; 0.00909 (inactive) in the assay on F380Y/beta1; 0.0735 (inactive) in the assay with F380Y/beta2Delta; -0.0501 (inactive) in the assay with R275C; 0.00561 (inactive) in the assay on R275C/beta1; 0.00928 (inactive) in the assay on R275C/beta2Delta. The log fold change Tl+ flux with R275C/Slo1WT/beta2 is 0.0397 (inactive).

As to `Oc1cccc2cccnc12`, in assay [1], the inhibition is -67%. Also, the rescue above control in [2] amounted to 8.29. Besides, the glutamate uptake change in [3] was 53.7%. The aggregation suppression score in assay [5] was 0.00802.

Consider `O=P1(NCCCl)OCCCN1CCCl` (stereo unspecified), for which the survival in [6] is 3.83 (inactive).

Turning to `CN[C@@H]1C[C@@H](c2ccc(Cl)c(Cl)c2)c2ccccc21`, in [7], the period change was 0.04 h (inactive). For the same compound, the inhibition in [12] was -2% (inactive). Also, the fluorescence ratio (interference) in assay [8] was 0.9 (inactive). Besides, in assay [11], the mean signal was 207 (inactive). In assay [9], the remaining activity is 107% (inactive). Besides, the compound was called inactive in assay [10]. The log fold change Tl+ flux in the assay with F380Y is 0.0202 (inactive); with F380Y/beta2Delta it was 0.44 (active); with R275C it was -0.12 (active); in the assay with R275C/beta1, 0.445 (active); in the assay on R275C/beta2Delta it was 0.134 (active).

Consider `CN(C)C(=O)Oc1cc(OC(=O)N(C)C)cc(C(O)CNC(C)(C)C)c1` (stereo unspecified), for which the fluorescence slope change in [13] is 19% (inactive). For the same compound, the survival in assay [6] was 12.5 (inactive).

In the case of `CCC(COC(=O)c1cc(OC)c(OC)c(OC)c1)(c1ccccc1)N(C)C` (stereo unspecified), the mean signal in assay [11] is 257 (inactive). Moreover, the log fold change Tl+ flux in the assay on F380Y is -0.284 (active); in the assay on F380Y/beta1 it was -0.135 (active); with F380Y/beta2Delta, -0.21 (active); in the assay with R275C, -0.249 (active); in the assay with R275C/beta1, -0.324 (active); in the assay with R275C/beta2Delta it was -0.495 (active). Moreover, the log fold change Tl+ flux in the assay with R275C/Slo1WT/beta2 is -0.104 (active).
